Measurements reported in PubChem BioAssay (Tox21).
Values joined by “and” are separate entries in the source; they are usually repeats but may differ in a detail not shown here. Equal values may be shown once. Records with an inconclusive call do not appear. Entries that show only a call come without a potency. Some structures have more than one record in an assay (separate samples or runs), and their calls can disagree. Active and inactive are the calls of the source. Calls come from the whole dose curve; as a rule, active = well fitted curve in the direction sought with a large enough effect in the repeat runs; inconclusive = weak or mixed curves; inactive = no such curve, though single readings can be large; an effect the other way counts as inactive or inconclusive.

biological target: Voltage-gated inwardly rectifying potassium channel KCNH2 (Homo sapiens) (UniProt Q12809); test: Human Ether-a-go-go-Related Gene (hERG) channel small molecule antagonists: fluorescence cell-based qHTS assay (AID 1671200); conditions: hERG-U2OS cells, FluxOR thallium flux fluorescence; series mostly up to 76.8 µM;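 note: hERG-expressing U2OS cells given a thallium stimulus after FluxOR II dye loading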
Summary of the method: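 First, 1000 cells per well are seeded and cultured overnight at 37 C. Next, FluxOR II dye is loaded for 1 h at room temperature, protected from light. After 10 more minutes, stimulus is added and fluorescence is read.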
Note: nearly all actives have a fitted effect of over 50% in size.

Voltage-gated inwardly rectifying potassium channel KCNH2 (Homo sapiens), sequence (Q12809 whole entry, looked up): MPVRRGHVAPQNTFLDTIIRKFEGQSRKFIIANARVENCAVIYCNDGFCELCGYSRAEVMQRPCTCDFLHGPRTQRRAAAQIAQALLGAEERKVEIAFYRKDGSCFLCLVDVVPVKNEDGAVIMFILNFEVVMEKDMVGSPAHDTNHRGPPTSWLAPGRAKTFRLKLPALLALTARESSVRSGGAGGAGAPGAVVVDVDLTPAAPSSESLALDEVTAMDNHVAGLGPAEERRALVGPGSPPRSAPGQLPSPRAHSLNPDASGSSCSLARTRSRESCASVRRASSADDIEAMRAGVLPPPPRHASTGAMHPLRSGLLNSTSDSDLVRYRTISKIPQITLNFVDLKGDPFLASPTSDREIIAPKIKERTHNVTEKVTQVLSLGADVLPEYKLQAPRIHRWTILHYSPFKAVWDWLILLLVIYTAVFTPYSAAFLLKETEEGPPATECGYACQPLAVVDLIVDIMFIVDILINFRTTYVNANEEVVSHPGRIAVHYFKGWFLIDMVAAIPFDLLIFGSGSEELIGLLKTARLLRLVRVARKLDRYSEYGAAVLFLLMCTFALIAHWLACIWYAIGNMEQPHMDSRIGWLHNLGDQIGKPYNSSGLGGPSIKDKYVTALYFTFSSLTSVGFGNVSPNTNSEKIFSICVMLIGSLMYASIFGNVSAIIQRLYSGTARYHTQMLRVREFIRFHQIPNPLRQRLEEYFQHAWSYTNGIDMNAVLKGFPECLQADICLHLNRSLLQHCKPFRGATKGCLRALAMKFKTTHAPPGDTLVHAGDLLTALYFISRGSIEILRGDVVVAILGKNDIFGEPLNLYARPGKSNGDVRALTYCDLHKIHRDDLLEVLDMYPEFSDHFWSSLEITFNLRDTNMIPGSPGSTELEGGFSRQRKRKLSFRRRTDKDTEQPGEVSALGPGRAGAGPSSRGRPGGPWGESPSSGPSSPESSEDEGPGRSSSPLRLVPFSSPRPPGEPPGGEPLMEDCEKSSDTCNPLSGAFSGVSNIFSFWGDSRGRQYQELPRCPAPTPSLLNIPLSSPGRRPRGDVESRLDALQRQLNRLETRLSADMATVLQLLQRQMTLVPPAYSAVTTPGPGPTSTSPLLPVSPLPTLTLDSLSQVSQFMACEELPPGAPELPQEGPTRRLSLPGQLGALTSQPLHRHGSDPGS

SMILES	Potency
O=[N+]([O-])c1ccc(Cl)cc1	inactive
CCOc1ccc(N)cc1	inactive
CNC(=O)O/N=C/C(C)(C)S(C)=O (stereo unspecified)	inactive
CNC(=O)O/N=C(\SC)C(=O)N(C)C	inactive
Cc1cc(O)ccc1Cl	inactive
c1ccc2c(c1)CCCC2	inactive
CCOP(=S)(OCC)Oc1cc(C)nc(C(C)C)n1	inactive
COC(C)(C)CCCC(C)C/C=C/C(C)=C/C(=O)OC(C)C (stereo unspecified)	inactive

biological target: Cytochrome P450 3A4 (Homo sapiens) (UniProt P08684); test: Cytochrome P450 Family 3 Subfamily A Member 4 (CYP3A4) small molecule antagonists: luciferase reporter qHTS assay (AID 1671201); conditions: P450-Glo CYP3A4 enzyme, luciferin luminescence, 1 h; series mostly up to 115 µM; note: potency is the fitted concentration of half-maximal effect
Summary of the method: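 Enzyme and proluciferin substrate are mixed with test chemicals for 10 min, then NADPH regeneration system drives turnover for 1 h at room temperature. A detection reagent halts the reaction; luminescence after 20 min gives relative activity.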

Cytochrome P450 3A4 (Homo sapiens), sequence (P08684 whole entry, looked up): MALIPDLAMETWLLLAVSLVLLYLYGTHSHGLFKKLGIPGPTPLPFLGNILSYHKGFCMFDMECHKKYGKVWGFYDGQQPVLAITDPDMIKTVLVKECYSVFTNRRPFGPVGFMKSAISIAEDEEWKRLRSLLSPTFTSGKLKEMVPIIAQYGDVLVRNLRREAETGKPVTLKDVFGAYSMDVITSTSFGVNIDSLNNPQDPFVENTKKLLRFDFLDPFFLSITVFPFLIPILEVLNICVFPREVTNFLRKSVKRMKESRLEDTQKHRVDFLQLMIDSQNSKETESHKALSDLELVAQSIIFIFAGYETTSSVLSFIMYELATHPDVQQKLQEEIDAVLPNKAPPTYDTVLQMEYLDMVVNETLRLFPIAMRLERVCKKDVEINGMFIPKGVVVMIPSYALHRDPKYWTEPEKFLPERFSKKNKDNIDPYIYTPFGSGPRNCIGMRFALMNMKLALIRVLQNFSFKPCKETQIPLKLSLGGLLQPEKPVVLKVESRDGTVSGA

SMILES	Potency
O=C(O)C1C(C(=O)O)C2(Cl)C(Cl)=C(Cl)C1(Cl)C2(Cl)Cl (stereo unspecified)	inactive
Nc1cccc(Cl)c1	inactive
Clc1cnc(Oc2ccc(Oc3ncc(Cl)cc3Cl)cc2)c(Cl)c1	inactive
O=C(O)c1cc(Oc2ccc(C(F)(F)F)cc2Cl)ccc1[N+](=O)[O-]	inactive
Cc1ccc(N=C=O)cc1N=C=O	5.78 µM (active) and 2.82 µM (active) and inactive
CN1C(=O)CCS(=O)(=O)C1c1ccc(Cl)cc1 (stereo unspecified)	inactive
O=S(=O)(O)OOS(=O)(=O)O	inactive
Cl[C@H]1OCCO[C@@H]1Cl	inactive
Cl/C=C/Cl	inactive
COc1nc(NC(C)C)nc(NC(C)C)n1	inactive
O=C(O)C(Br)Br	inactive
O=C(O)Cc1ccccc1	inactive
CCSC(=O)N1CCCCCC1	30.8 µM (active) and inactive
N#Cc1ccccn1	inactive
O=[N+]([O-])c1cc([As](=O)(O)O)ccc1O	inactive
CN(C)NC(=O)CCC(=O)O	inactive
O=[N+]([O-])c1ccc(Cl)c(Cl)c1	inactive
CC(C)(C)C(=O)CCl	inactive
CCCOC(=O)c1ccccc1C(=O)OCCC	inactive
Nc1ncc([N+](=O)[O-])s1	inactive
Cc1ccc(O)c(C)c1	inactive
O=[N+]([O-])c1ccc(Cl)cc1	inactive
CCOc1ccc(N)cc1	inactive
CNC(=O)O/N=C/C(C)(C)S(C)=O (stereo unspecified)	inactive
CNC(=O)O/N=C(\SC)C(=O)N(C)C	inactive
Cc1cc(O)ccc1Cl	inactive
c1ccc2c(c1)CCCC2	inactive
COC(C)(C)CCCC(C)C/C=C/C(C)=C/C(=O)OC(C)C (stereo unspecified)	inactive
